# Hits are enriched below; roughly 21% of the tested compounds scored in any of these assays.
# Pf growth 96h = P. falciparum growth inhibition at 96 hour, primary screen for plastid delayed-death inhibitors; Potency, µM (titrated, usually from 28.7 µM), without a hit: at the top dose activity change, negative = inhibition, most hits filed as inhibitors; P. falciparum luciferase reporter growth, 96 h; 320,000 tested, 6.9% active; further: potency means the concentration at half of the fitted maximal effect; on the % scale 0 is the no-effect control and ±100 the full control effect
#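 Cell-based qHTS: luciferase-tagged P. falciparum in erythrocytes (2% hematocrit, 0.05% parasitemia final) incubated with compounds for 96 hours, 37 C, 5% CO2; luciferase detection reagent then added and luminescence measured.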
# CHX counter = affects cycloheximide protein synthesis inhibition readout, counter-screen | cell reporter, cycloheximide protein synthesis inhibition counterscreen | max response, % | 300,000 tested, 12% active | AID 2314; in the data active means max response mostly above about 13%, no sharp cut-off; inactive means mostly below about 14%; further: read at 38.3 µM for the half of the compounds with a filed dose; 0% is about no effect
# Shiga toxin inh = blocks Shiga toxin action in Vero cells | Vero cells, Shiga toxin protein synthesis inhibition reporter | inhibition, % at 38.7 µM | 290,000 tested, 9.2% active; in the data active means inhibition mostly above about 28%, no sharp cut-off; inactive means mostly below about 43%; further: 0% is about no effect
# NS1 function inh = blocks influenza NS1 protein function; 270,000 tested, 0.4% active; Potency, µM (titrated, usually from 46.1 µM), without a hit: top-dose activity, positive = more growth; calls by dose curve; further: potency means the concentration at half of the fitted maximal effect; actives are rising curves; nearly all actives have a fitted effect of over 50% in size
#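 A cell-based growth assay was used: compounds that relieve NS1-induced slow growth of budding yeast raise OD600. Assay medium was yeast nitrogen base with ammonium sulphate and -URA supplement, pH 6.0, with 2% galactose.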
# Pf growth 48h = P. falciparum growth inhibition at 48 hours (one generation); P. falciparum luciferase growth in erythrocytes, 48 h; Potency, µM (series often up to 28.7 µM), inactives show top-dose activity change, negative = inhibition, hits mostly inhibitors; 310,000 tested, 5.9% active; AID 504832; further: potency means the concentration at half of the fitted maximal effect; on the % scale 0 is the no-effect control and ±100 the full control effect
#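 Erythrocytes infected with P. falciparum carrying an integrated firefly luciferase reporter (2% hematocrit, 0.1% parasitemia final) were exposed to compounds in RPMI 1640 with 0.5% Albumax at 37 C, 5% CO2. Growth inhibition was scored as reduced luminescence.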
# Sm TGR inh = blocks Schistosoma mansoni thioredoxin glutathione reductase; purified TGR, DTNB reduction, TNB absorbance 405 nm; Potency, µM (series often up to 114 µM), for inactives: top-dose activity change, negative = inhibition, actives largely listed as inhibitors; 360,000 tested, 3% active; further: potency means the concentration at half of the fitted maximal effect; on the % scale 0 is the no-effect control and ±100 the full control effect; nearly all actives have a fitted effect of over 60% in size
#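 TGR 20 nM + NADPH 100 uM (dispensed conc.), cpd preinc 15 min RT; start with NADPH (500 uM addition) then DTNB (15 mM addition). Kinetic TNB absorbance, 405 nm filter. Four-parameter Hill fit across titration.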
# * hit, by the source's call; ? = inconclusive; . = no result shown; + = active, no number; [ ] = remark or other dose. Unless noted, the call rests on the fitted dose curve; in most records, active means well fitted curve in the direction sought with a large enough effect; inconclusive means small, poorly fitted or top-dose-only effect, or another doubt; inactive means no such curve, though single readings can be large; an effect the other way counts as inactive or inconclusive.
SMILES,Pf growth 96h,CHX counter,Shiga toxin inh,NS1 function inh,Pf growth 48h,Sm TGR inh
Cc1ccccc1OCC(=O)NCC(=O)OCC(=O)c1ccc([N+](=O)[O-])cc1,32%,-1,-38,-6%,14%,-15%
Cc1ccc(NC(=O)c2ccccc2NS(=O)(=O)c2ccc(F)cc2)cc1S(=O)(=O)N1CCCCC1,12µM*,-1,-2,25%,13µM*,0%
Oc1cccc(/C=C/c2ccc3cccc(O)c3n2)c1,-25%,37*,128*,-74%,-31%[0.00184 µM],-16%
O=c1cc(N2CCN(Cc3ccccc3)CC2)[nH]c(=O)n1Cc1ccc(F)cc1,3.7µM*,-4,-9,1%,7%,?
Cc1cc2cc(CNC(=S)NCc3ccccc3)ccc2n1C,44%,-1,35,.,-27%,0%
CCc1ccc(C(=O)CSc2nc(-c3ccccc3)nc3c2CCCC3)cc1,.,.,.,.,.,1%
CC(C)Oc1ccc(Cc2cnc(N)nc2N)cc1,6.6µM*,5,25,10%,.,-2%
Cc1cccc(OCc2nc(C#N)c(NCc3ccc4c(c3)OCO4)o2)c1,-6%,42*,56,-125%,.,4%
O=C(Nc1cccc(-c2nc3ccccc3[nH]2)c1)c1cccc(NC(=O)c2ccco2)c1,.,-7,-19,4%,?,-16%
Cc1cc(Cl)ccc1OCC(=O)N/N=C/c1ccncc1,28%,5,23,-39%,4%,22%
COc1cc(N2CCOCC2)ccc1C=C(C#N)C#N,?,-5,-8,-4%,-9%,.
c1ccc2c(-c3c[nH]c4ccccc34)c3ccccc3nc2c1,3.7µM*,-4,-10,-12%,?,-8%
COC(=O)CN1C(=O)[C@H]2[C@@H](c3ccc(C)o3)N3C(=O)CN(Cc4ccccc4)C(=O)[C@@]3(C)[C@H]2C1=O,48%,6,3,-17%,17%,22µM*
COc1cc(SC)ccc1C(=O)OCC(=O)NC(=O)NC(C)C,60%,17*,-7,2%,9%,8%
CCC1(CC)C(=N)N(C)C(=O)NC1=O,?,-3,-2,7%,15%,-7%
CC(C)C(=O)NC(=S)NCC(=O)c1ccccc1,?,29*,26,-9%,49%,1%
CC(=O)Nc1ccc(NC(=O)c2oc3ccc4c(c3c2C)C(=O)CC(C)(C)O4)cc1,.,.,.,.,.,-10%
Cc1c(Cl)cccc1-n1nc(C)c2c(C(=O)NCc3ccccc3)cc(C3CC3)nc21,.,.,.,.,.,1%
OC(CC#CCN1CCCCCC1)(c1ccccc1)C1CCCC1 (stereo not drawn),2.9µM*,-4,-11,-6%,?,?
Cc1ccc2oc(C(=O)N(C)Cc3ccc(C)o3)c(C)c2c1,?,27*,52*,-1%,14%,2.2µM*
CC(=O)c1ccc(C(=O)NC2CCCN(Cc3ccc(Cl)cc3)C2)s1 (stereo not drawn),?,1,-9,11%,-15%,5%
CCCCc1ccc(NC(=S)N2CCN(c3ccccn3)CC2)cc1,18%,-7,35,-19%,41%,2%
O=C(Cc1ccc(Cl)c(Cl)c1)Nc1cccc(S(=O)(=O)N2CCOCC2)c1,?,4,-5,.,?,-1%
Cc1cc(C)c[n+](CC(=O)c2ccc(-c3ccccc3)cc2)c1,15µM*,6,8,17%,?,0%
Oc1ccc(Br)cc1C1Nc2ccccc2S1 (stereo not drawn),?,17,30,-3%,.,0%
SMILES,Pf growth 96h,CHX counter,Shiga toxin inh,NS1 function inh,Pf growth 48h,Sm TGR inh
Nn1c(Nc2ccccc2)nc2ccccc21,53%,36*,58*,-17%,163%,4%
Cc1ccc(CCNC(=O)CN(c2ccc(C(C)C)cc2)S(=O)(=O)c2c(C)nn(C)c2C)cc1,.,.,.,.,.,-9%
CCCCc1cc(=O)oc2c(CN3CCCC3)c(O)ccc12,?,-2,9,6%,?,-12%
O=C(CCCCn1c(=O)c2ccccc2n(Cc2ccccc2Cl)c1=O)NCCc1ccccc1,.,.,.,.,.,0%
O=S(=O)(c1ccc2oc(-c3ccncc3)nc2c1)c1ccc2oc(-c3ccncc3)nc2c1,.,.,.,-1%,.,.
Cc1ccc2oc(C(=O)N(C)Cc3ccon3)c(C)c2c1,-17%,54*,47*,-25%,87%,2%
O=C(c1cccc(C(F)(F)F)c1)N1CCCC1,?,-2,-4,0%,4%,4%
Cc1ccc(C)c(NC(=O)c2cc(-c3cc(C)ccc3O)n[nH]2)c1,?,59*,76*,-1%,-55%,-12%
NC(=O)c1cc(S(=O)(=O)NCc2cccc(Br)c2)cs1,?,-1,-6,-5%,22%,2%
O=C1c2ccccc2C(=O)N1CC1c2ccccc2CCN1C(=O)CN1CCOCC1 (stereo not drawn),13%,-7,-18,.,-16%,12%
COC(=O)C1=C(c2ccc3ccccc3c2)C[C@@H]2CC[C@H]1N2C(=O)NCc1ccc(C(F)(F)F)cc1,?,.,.,.,8.3µM*,1%
C[C@@](O)(CNS(=O)(=O)c1ccccc1)c1ccccc1,.,.,.,0%,.,.
CC(C)CC(=O)O/N=C1\C(=O)N(Cc2ccc(Cl)cc2)c2ccc([N+](=O)[O-])cc21,5.2µM*,-3,-8,-7%,?,8%
CC(=O)/C=C/c1ccc(C)o1,?,11,18,.,8%,7.1µM*
CC1=NN(Cc2ccccc2)C(=O)/C1=C\c1ccc(N(C)C)cc1,-5%,31*,32*,-11%,-1%,4%
Cc1ccc2c(c1)nnn2C1CCN(CC(=O)N(c2ccccc2)c2ccccc2)CC1,12µM*,-1,-4,-5%,6.6µM*,-2%
COc1ccc(S(=O)(=O)Nc2cc(C(=O)NCCC(C)C)ccc2N2CCOCC2)cc1,?,1,-3,-17%,8.3µM*,-36%
Cc1nc2ccccc2c(=O)n1/N=C/c1cccs1,405%,25*,50,.,80%,11%
Cc1cc(C)n(-c2nc3ccccc3c(=O)n2OCC(=O)Nc2c(C)cccc2C)n1,13µM*,1,3,-8%,?,-17%
O=c1sc2ccccc2n1CCCOc1ccccc1,176%,42*,119*,-31%,57%,22%
NC(N)=Nc1nc(CCN2C(=O)c3ccccc3C2=O)cs1,-6%,3,8,10%,12%,83%

# High-throughput results (PubChem)
